Bioassay records as filed in PubChem.
mHTT CaM bind = mHTT-calmodulin interaction abrogation; AID 1671202; inhibition, % at 15 µM; 190,000 tested, 3.6% active; AlphaScreen His-mHTT/GST-CaM binding, luminescence;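 note: 0% = both proteins with DMSO and 100% = one protein alone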
Pf apPOL block = Pf-apPOL DNA polymerase inhibition. Recombinant Pf-apPOL, molecular beacon fluorescence, 1.5 h. 210,000 tested, 0.25% active. inhibition, % at 10 µM
* marks the source's active call; other numbers are inactive results; x = not tested or not shown; ! = a repeat was not active. A selection: hits, their analogues and other compounds. The true share with any hit is near 3.5%. Cut-off read from the data, not from the text of the source: active = inhibition above about 50%; inactive = the rest.

SMILES | mHTT CaM bind | Pf apPOL block
CC12CCC3c4ccc(O)c(Br)c4CCC3C1CCC2=O (stereo unspecified) | 9 | 7
CCc1ccc(-n2c(SCC(=O)Nc3ccc(OC)cc3OC)nc3[nH]ncc3c2=O)cc1 | 68* | -12
COc1ccc(CNC(=O)C2CCN(c3cncnc3N3CCN(C)CC3)CC2)cc1 | 1 | -2
CCN(C)C(=O)C(C1CCCC1)N1CCN(C(=O)c2cccc(F)c2)CC1 (stereo unspecified) | 10 | -6
O=[N+]([O-])c1ccc(N2CCCCC2)nc1 | 7 | 3
O=C(NCCN1CCOCC1)C1CCC(=O)N1Cc1ccccc1Cl (stereo unspecified) | -3 | -12
O=C(O)C1(c2cccs2)CCCCC1 | -1 | 2
Oc1ccc(-c2[nH]ncc2-c2ccccc2)c(O)c1O | 96* | -3
COc1ccc(Nc2ncc3c(n2)CCN(Cc2cc(OC)c(OC)cc2OC)C3)cc1 | 14 | -4
COC(=O)c1ccccc1NC(=O)c1cnc2cc(C)ccn2c1=O | -2 | -3
O=[N+]([O-])c1ccc2c(c1)C1C=CCC1C(c1ccc(F)cc1)N2 (stereo unspecified) | 14 | -3
CCN(CC)CCCNC(=O)C1c2cc(OC)c(OC)cc2C(=O)N(C)C1c1cccnc1 (stereo unspecified) | -9 | -12
CCc1ccc(C2CC(c3ccccc3Cl)n3nc(N)nc3N2)cc1 (stereo unspecified) | 21 | -1
O=C1C(=O)N(c2ccccc2)C(c2cccc([N+](=O)[O-])c2)C1=C(O)c1ccccc1 (stereo unspecified) | 10 | 4
C(=Nc1ccc(Nc2ccccc2)cc1)c1ccccc1 | 86* | -1
COc1ccccc1CC(=O)Nc1cc(C)ccn1 | -2 | -1
c1ccc(CN2CCCC(c3n[nH]c(C4CC4)n3)C2)nc1 (stereo unspecified) | 95* | -20
COC(=O)c1ccccc1NCc1cc(=O)oc2cc(O)c(O)cc12 | 37 | 40
CC1=NN(c2ccccc2)C(=O)/C1=C/c1ccc(N(C)C)cc1 | 42 | -7
Cc1ccc(N2COc3ccc(Cl)cc3C2)cc1 | 64* | -5
CC(=O)Nc1ccc(C2C(C#N)=C(N)Oc3cc(N(C)C)ccc32)cc1 (stereo unspecified) | 15 | -3
CC(=O)Nc1nc(N)n(-c2ccccc2)n1 | -1 | -1
Cc1cc(C)c(NC(=O)OCc2cccc3cccnc23)c(C)c1 | 100* | -9
C=CCOc1ccccc1CNc1cc(OC)ccc1OC | 67* | 12
O=C(c1ccc2c(c1)C1C=CCC1C(c1ccc([N+](=O)[O-])cc1)N2)N1CCCC1 (stereo unspecified) | 48 | -17
SMILES | mHTT CaM bind | Pf apPOL block
O=C(c1ccc2c(c1)OCO2)N1CCC(CCOCc2ccccc2F)CC1 | -6 | -1
O=C(NCC(O)C1CCCCC1)NC(c1ccccc1)c1ccccc1 (stereo unspecified) | -17 | -6
COc1ccc(C(CC(=O)N2CCCC2)c2c(OC)cc(OC)c3ccc(=O)oc23)cc1 (stereo unspecified) | 44 | -1
CCOc1ccc(NC2=C(N3CCCCC3)C(=O)c3ccccc3C2=O)cc1 | 96* | 8
COc1cc(C(=O)N2CCC(n3cnc4ccccc43)CC2)ccc1C | 12 | -7
Cc1ccc(N2C(=O)CSC2c2ccc3c(c2)OCO3)cc1 (stereo unspecified) | 1 | -2
CCNc1cc(N2CCC(CCC(=O)Nc3cc(C)ccc3OC)CC2)ncn1 | 55* | -4
COc1c(C)cnc(CN2CCn3c2nc(C)c(C)c3=O)c1C | -6 | -2
O=C(NCC1COC2(CCCCC2)O1)c1cccc([N+](=O)[O-])c1 (stereo unspecified) | 0 | 2
NC(=O)c1c(Nc2ccc3c(c2)OCO3)sc(C(=O)c2ccc(Cl)cc2)c1N | 56* | -4
CC(=O)N1CCN(CC(=O)N2N=C(c3ccccc3)CC2c2ccccc2)CC1 (stereo unspecified) | 4 | -1
Cc1c(NC(=O)c2ccc3c(c2)OCCO3)cccc1-c1nc2ncccc2o1 | -4 | -23
CSc1nc2ccccc2n1CC(=O)NC(c1ccccc1)c1ccccc1 | 57* | 0
COc1ccc(C=C2Oc3c(ccc4c3CN(C3CC3)CO4)C2=O)c(OC)c1OC | 13 | -19
CC(=O)Nc1ccc(SCCN2CCN(CCc3ccccc3)CCC2=O)cc1 | 16 | -5
COc1cc(-c2nc(-c3cccs3)c(-c3cccs3)[nH]2)ccc1O | 97* | 0
COc1ccccc1N1CCN(S(=O)(=O)c2ccc(OC)c([N+](=O)[O-])c2)CC1 | 14 | -5
COc1ccc(OC)c(-c2c(C)c3ccc(O)c(CN4CCCCC4)c3oc2=O)c1 | 2 | -10
COc1ccccc1N1CCN(C/C=C/c2ccc(N(C)C)cc2)CC1 | 62* | -9
CC(C)C(NS(=O)(=O)c1cccs1)C(=O)Nc1cccc(F)c1 (stereo unspecified) | -3 | -4
COc1cc(C=C2Oc3c(ccc4c3CN(c3ccc5c(c3)OCO5)CO4)C2=O)cc(OC)c1OC | 59* | -1
O=C(c1cc2ccccc2o1)N1CCN(c2ccc(Cl)cc2[N+](=O)[O-])CC1 | 57* | 4
COCCCNC(=O)c1cc2c(=O)n3ccccc3nc2n(CCN2CCOCC2)c1=N | 7 | -1
CN1CCN(c2ccc(C(=O)c3ccc(Br)cc3)cc2[N+](=O)[O-])CC1 | 57* | 4
COc1ccc(C(=O)N2CCCC2(C#N)c2ccccc2)cc1[N+](=O)[O-] (stereo unspecified) | 26 | -3
SMILES | mHTT CaM bind | Pf apPOL block
Nc1ccc(C23CC4CC(C2)CC(c2ccc(N)cc2)(C4)C3)cc1 | 84* | -8
OCCN1CCN(C2C3CC4CC(C3)CC2C4)CC1 (stereo unspecified) | 1 | 62*
CN1C(=O)c2cccnc2Sc2cc(NC(=O)c3cccc(Cl)c3)ccc21 | 9 | -4
COc1ccc(C2Oc3c(OC)cccc3C3CC(c4cccs4)=NN32)cc1 (stereo unspecified) | 50* | -15
COc1c(CO)cc(CO)cc(CO)c1=O | x | -11
COc1ccc(NC(=O)c2csc3c2CCCC3)cc1 | -7 | -5
COc1cccc(C(=O)NCCCc2ccc(N(C)C)cc2)c1OC | 21 | 5
Cc1ccc(C(=O)N2CCCC(c3ccnc(Nc4ccccc4)n3)C2)s1 (stereo unspecified) | 61* | -2
COc1ccc(S(=O)(=O)N2CC=C(c3cn(C)c4ncccc34)CC2)cc1Cl | 7 | -2
COc1ccc(Cl)cc1C1=N/C(=C/c2ccc([N+](=O)[O-])cc2)C(=O)O1 | 2 | 6
CC1=NN(C(=O)c2cccc(O)c2)C(O)(c2ccc(Br)cc2)C1 (stereo unspecified) | 42 | 0
NC(=O)c1c(NC(=O)C2CCCN(C(=O)c3ccco3)C2)sc2c1CCCC2 (stereo unspecified) | 73* | -7
Cc1c(C(=O)NCc2cccs2)oc2ccc(S(=O)(=O)N3CCOCC3)cc12 | 40 | 6
CCn1nnnc1SCSc1nnnn1CC | -6 | x
Cc1ccc(C(C)(c2ccc(N)cc2)c2ccc(N)cc2)cc1 | 68* | -12
Cc1nc2ccc3nc(NC(=O)c4ccccc4Cl)sc3c2s1 | 72*! | -7
N=C1S/C(=C\c2cc3c(cc2Cl)OCO3)C(=O)N1c1nccs1 | 11 | 11
COc1ccc(OCC2CN(C(=O)c3ccc(C)cc3)CCO2)cc1 (stereo unspecified) | 1 | -1
CC(C)C(=O)NCCc1csc(C2CCCN(C(=O)C3CCCC3)C2)n1 (stereo unspecified) | 1 | -2
COc1ccc(CCNC(=O)Nc2cc(F)c(F)cc2Cl)cc1OC | 0 | -4
